# Results as given in PubChem BioAssay (NCATS).
# Records with an inconclusive call do not appear. A call without a number means that no potency is given here. Calls of active or inactive are those of the source. Calls come from the whole dose curve; as a rule, active = well fitted cell-killing curve with a large enough effect; inconclusive = small, poorly fitted or top-dose-only effect; inactive = flat fitted curve, though single readings scatter.
# Assay: Cell Viability - LYMP2-016 (AID 984); note: nearly all actives have a fitted effect of over 55% in size
# Conditions: LYMP2-016 lymphoblastoid cell viability, qHTS; series mostly up to 92.2 µM
# Description: NIH Chemical Genomics Center [NCGC]
# NIH Molecular Libraries Screening Centers Network [MLSCN]
# National Institutes of Environmental Health Sciences [NIEHS]
# National Toxicology Program [NTP]
# We have developed a 1536-well cell-based assay for quantitative high throughput screening (qHTS) against a number of cell lines to determine in vitro cytotoxicity of small molecules. This particular assay uses a human lymphoblastoid cell line (LYMP2-016) purchased from Coriell Institute for Medical Research.
# NCGC Assay Protocol Summary:
# The CellTiter-Glo luminescent cell viability assay (Promega) is a homogeneous method to measure the number of viable cells in culture. The end point readout of this assay is based on quantitation of intracellular ATP, an indicator of metabolic activity, using the luciferase reaction. Luciferase catalyzes the oxidation of beetle Luciferin to oxyluciferin and light in the presence of ATP. The luminescent signal is proportional to amount of ATP present.
# Using the CellTiter-Glo luminescent cell viability assay, the amount of cellular ATP was measured in the lymphoblastoid cell line with complete culture medium following compound treatment for 24 hours. The assay was performed in opaque white Kalypsys 1536-well plates. In the screen, tetraoctylammonium bromide was used as positive control. Library compounds were measured for their ability to cause acute toxicity in the cell line, as reflected by a decrease in intracellular ATP levels, in a concentration-dependent manner. […] AC50 values were determined from concentration-response data modeled with the standard Hill equation.
# qHTS protocol for CellTiter Glo lymphoblastoid cellular assay
# [Step] [Parameter] [Value] [Description]
# 1. Reagent; 5 uL; 2500 lymphoblastoid cells/well
# 2. Time; 5 hr; 37 C incubation
# 4. Controls; 23 nL; Tetraoctylammonium bromide 6.4pM to 92 uM
# 5. Time; 24 hr; 37 C incubation
# 6. Reagent; 5 uL; CellTiter Glo reagent
# 7. Time; 30 min; Room Temperature
# 8. Detection; Luminescence; Viewlux plate reader
# Keywords: cell viability, cytotoxicity, lymphoblastoid cell line, luminescence, NTPHTS, NTPHTS_NCGC, NIEHS, DSSTox, MLSMR, MLSCN, NIH Roadmap, qHTS, NCGC
# Potency is the fitted concentration of half-maximal effect.
row,Structure (SMILES),Potency
1,CC(C)O,inactive
2,CCCCO,inactive
3,Oc1ccc(/C=C/c2cc(O)cc(O)c2)cc1,inactive
4,NCCN,inactive
5,O.O.O.O.O.O.O.O=S(=O)([O-])[O-].[Co+2],inactive
6,CO,inactive
7,Nc1nccs1,inactive
8,O=c1n(CC2CO2)c(=O)n(CC2CO2)c(=O)n1CC1CO1 (stereo not given),31.6 µM (active)
9,c1ccc2ccccc2c1,inactive
10,C[C@H](CCC(=O)O)[C@H]1CC[C@H]2[C@@H]3CC[C@@H]4C[C@H](O)CC[C@]4(C)[C@H]3C[C@H](O)[C@]12C,inactive
11,CC(C)(C)CC(C)(C)c1ccc(OCCO)cc1,inactive
12,COC(=O)c1ccccc1O,inactive
13,OB(O)O,inactive
14,CC1=CCC2CC1C2(C)C (stereo not given),inactive
15,Oc1cccc(O)c1O,inactive
16,ClC(Cl)Cl,inactive
17,CCOC(C)OCC,inactive
18,OCC(O)CO,inactive

row,Structure (SMILES),Potency
1,C=C1C(CCl)(CCl)C2(Cl)C(Cl)C(Cl)C1(Cl)C2(Cl)Cl (stereo not given),50.1 µM (active)
2,NC(N)=O,inactive
3,Nc1ccc(N=Nc2ccccc2)c(N)n1,inactive
4,C/C=C/C=C/C(=O)O,inactive
5,OCl,inactive
6,CO/N=C(/C(=O)N[C@@H]1C(=O)N2C(C(=O)O)=C(COC(N)=O)CS[C@H]12)c1ccco1,inactive
7,CC1=CC(=O)NS(=O)(=O)O1,inactive
8,CC[C@H]1OC(=O)[C@H](C)[C@@H](O[C@H]2C[C@@](C)(OC)[C@@H](O)[C@H](C)O2)[C@H](C)[C@@H](O[C@@H]2O[C@H](C)C[C@H](N(C)C)[C@H]2O)[C@](C)(O)C[C@@H](C)CN(C)[C@H](C)[C@@H](O)[C@]1(C)O,inactive
9,Cc1ccc(S(=O)(=O)O)cc1C,inactive
10,[O-][N+](=Nc1ccccc1)c1ccccc1,inactive
11,CCCCC,inactive
12,C[C@H](CCC(=O)O)[C@H]1CC[C@H]2[C@@H]3[C@H](O)C[C@@H]4C[C@H](O)CC[C@]4(C)[C@H]3C[C@H](O)[C@]12C,inactive
13,OC[C@H]1O[C@@H]2O[C@H]3[C@H](O)[C@@H](O)[C@@H](O[C@H]4[C@H](O)[C@@H](O)[C@@H](O[C@H]5[C@H](O)[C@@H](O)[C@@H](O[C@H]6[C@H](O)[C@@H](O)[C@@H](O[C@H]7[C@H](O)[C@@H](O)[C@@H](O[C@H]1[C@H](O)[C@H]2O)O[C@@H]7CO)O[C@@H]6CO)O[C@@H]5CO)O[C@@H]4CO)O[C@@H]3CO,inactive
14,O=P(O)(O)O,inactive
15,Cc1ncc[nH]1,inactive
16,Nc1ncnc2c1ncn2[C@H]1CC[C@@H](CO)O1,inactive
17,OCc1ccccc1,inactive
